Results published in PubChem BioAssay.
Activity calls are given as the source filed them. Unless noted, the rule behind the calls is not given here.

How the values were obtained:
[1] = tested on: XIP peptide (Xip251-270) binding; experiment: small-molecule binders of XIP peptide, primary screen, biochemical, small-molecule microarray, fluorescence 635/667 nm, 0.1 µg/mL protein (AID 1182); conditions: fluorescent protein binding, 635 nm, higher = more signal, called active from +8 up or from −8 down
XIP peptide (Xip251-270) = experiment: small-molecule binders of XIP peptide, primary screen, biochemical, small-molecule microarray, fluorescence 635/667 nm, 0.5 µg/mL protein (AID 1183); conditions: small-molecule microarray binding, fluorescence 635 nm; higher = more signal
[2] = Plasmodium falciparum growth inhibition, primary screen, strain 3D7, DAPI fluorescence, 100 nL (AID 1184);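 note: parasites grown inside human red blood cells in medium with human serum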; conditions: P. falciparum 3D7 growth, 3 d, higher = more signal
[3] = biological target: Homeobox protein Hox-A13 (Mus musculus) (UniProt Q62424); experiment: inhibitors of HoxA13-DNA binding, primary screen, biochemical, fluorescence polarization, labeled oligonucleotide (AID 1185); conditions: 15 min, higher = more signal, called active from +8 up or from −8 down
Sequence of Homeobox protein Hox-A13 (Mus musculus) (Q62424 whole entry, looked up): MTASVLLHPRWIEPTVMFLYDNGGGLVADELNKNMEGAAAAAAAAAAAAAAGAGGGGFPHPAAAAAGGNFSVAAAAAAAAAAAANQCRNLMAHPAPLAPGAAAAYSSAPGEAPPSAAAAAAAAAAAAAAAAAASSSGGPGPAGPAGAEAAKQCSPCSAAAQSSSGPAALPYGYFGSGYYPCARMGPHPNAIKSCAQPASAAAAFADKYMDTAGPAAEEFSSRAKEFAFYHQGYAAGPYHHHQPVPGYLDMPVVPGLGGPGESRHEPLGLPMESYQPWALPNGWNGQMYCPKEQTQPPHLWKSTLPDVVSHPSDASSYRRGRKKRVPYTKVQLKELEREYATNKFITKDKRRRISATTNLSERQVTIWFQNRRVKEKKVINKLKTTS

[4] = inhibitors of hydroxyurea-induced Chk1 phosphorylation, primary screen, imaging, HeLa, phospho-Chk1 antibody, percent positive cells (AID 1186); conditions: hydroxyurea-induced phospho-Chk1 immunofluorescence imaging, higher = more signal
[5] = inhibitors of hydroxyurea-induced Chk1 phosphorylation, primary screen, imaging, HeLa, phospho-Chk1 nuclear intensity (AID 1187); conditions: hydroxyurea-induced phospho-Chk1 immunofluorescence imaging, higher = more signal

Row | SMILES | composite z-score [1] | composite z-score (XIP peptide (Xip251-270)) | z-score [2] | z-score [3] | z-score [4] | z-score [5]
1 | C[C@@H]1ON(c2ccc(I)cc2)[C@H](c2ccc(OC(=O)OC(C)(C)C)cc2)[C@H]1C(=O)N1C(=O)OC[C@H]1Cc1ccccc1 | 0.589 (inactive) | 0.515 | -2.13 | -0.866 (inactive) | -1.08 (inactive) | -0.859 (inactive)
2 | CCOC(=O)C=Cc1cc(F)ccc1O | 0.198 (inactive) | 0.487 | -1.65 | -0.42 (inactive) | 0.631 (inactive) | -1.13 (inactive)
3 | CC(=O)n1cc(C(O)C2C=CC3C(=O)N(c4ccccc4)C(=O)C3N2Nc2ccc(C(C)C)cc2)c2ccccc21 (stereo not drawn) | 0.18 (inactive) | 0.755 | -0.15 | -2.7 (inactive) | 0.417 (inactive) | 0.2 (inactive)
4 | COC(=O)[C@@]1(Cc2ccc(F)cc2)[C@H]2c3cc(C(=O)N(C)C)n(Cc4c(CO)[nH]cc(C)c4=O)c3C[C@H]2CN1C(=O)c1ccccc1 | 0.493 (inactive) | -0.0903 | -1.81 | -5.02 (inactive) | 0.815 (inactive) | 0.493 (inactive)
5 | C=C(COC)C(=O)CC[C@H](OC(C)=O)c1ccc(OCCO)cc1 | -0.388 (inactive) | 0.58 | -2.39 | -4.76 (inactive) | -0.559 (inactive) | -0.357 (inactive)
6 | CCCC=C(CCC)[C@@H](NC(=O)CCc1ccccc1)c1ccc(C(F)(F)F)cc1 | -0.143 (inactive) | 0.75 | -1.65 | -3.8 (inactive) | 0.007 (inactive) | -0.287 (inactive)
7 | COc1ccc(C#Cc2ccc3c(c2)[C@]2(C(=O)N3)[C@H](c3ccc(OCCO)cc3)N3[C@H](c4ccccc4)[C@H](c4ccccc4)OC(=O)[C@H]3[C@@H]2C(=O)N2CCc3cc(OC)c(OC)cc3C2)cc1 | 0.119 (inactive) | 0.659 | -1.92 | 2.11 (inactive) | -0.0018 (inactive) | 0.0006 (inactive)
8 | CN(C)CCCCCCNC(=O)[C@@H]1C[C@@H]2C(=O)N[C@@H](CCCCN)C(=O)N2[C@@H]1c1ccc(O)cc1 | 0.802 (inactive) | 0.753 | -1.02 | -1.14 (inactive) | 0.291 (inactive) | 0.481 (inactive)
9 | Nc1cc(Br)ccc1C(=O)O | 0.513 (inactive) | -0.244 | 1.1 | 0.686 (inactive) | 0.132 (inactive) | 0.343 (inactive)
10 | CC1(C)C(=O)C(c2ccccc2)=C2CN3C(=O)N(CCc4ccccc4)C(=O)C3(Cc3ccc(F)cc3)C=C21 (stereo not drawn) | 0.2 (inactive) | 0.328 | -1.81 | -1.99 (inactive) | 0.478 (inactive) | -0.173 (inactive)
11 | [N-]=[N+]=NCc1ccccc1[C@@H]1OC(c2ccc(OCCCO)cc2)=N[C@]1(Cc1ccccc1N=[N+]=[N-])C(=O)N1CCCCC1 | 0.111 (inactive) | 0.724 | -2.16 | -1.44 (inactive) | -0.234 (inactive) | -0.0332 (inactive)
12 | [N-]=[N+]=NC[C@H](Cc1ccccc1)NC(=O)c1ccccc1 | -0.359 (inactive) | 0.108 | -0.855 | -0.271 (inactive) | 0.0506 (inactive) | 0.216 (inactive)
13 | CCCNC(=O)[C@@]1(C)c2ccccc2C(=O)N(Cc2ccccc2)[C@H]1c1ccc(CO)cc1 | 0.952 (inactive) | 0.355 | -0.804 | -1.91 (inactive) | -0.558 (inactive) | -0.579 (inactive)
14 | CS(=O)(=O)CCOC(=O)C1=CC(CCCO)=CC(C2CC2)N(Cc2cccc(OC(F)(F)F)c2)C=C1C(=O)OCCS(C)(=O)=O (stereo not drawn) | 0.892 (inactive) | -0.221 | -2.11 | -6.49 (inactive) | -0.002 (inactive) | -0.36 (inactive)
15 | CCOC(=O)C1=C[C@@H](C(C)(C)C)N(S(=O)(=O)c2ccc(C)cc2)[C@H]1c1ccccc1 | 0.19 (inactive) | 0.311 | -2.01 | -0.661 (inactive) | 0.327 (inactive) | -0.0853 (inactive)
16 | O=C1C2C=CC(C(O)c3cc(C(F)(F)F)cc(C(F)(F)F)c3)N(Nc3ccccc3F)C2C(=O)N1c1ccccc1 (stereo not drawn) | 1.22 (inactive) | 0.481 | 0.915 | -2.39 (inactive) | 0.563 (inactive) | 0.544 (inactive)
17 | Cc1ccc(S[C@]2(C(=O)NCC(C)C)CC(=O)N(C3Cc4ccccc4C3)[C@@H]2c2ccc(CO)cc2I)cc1 | -0.238 (inactive) | -0.658 | -0.233 | -2.9 (inactive) | 0.495 (inactive) | 0.307 (inactive)
18 | COCCOC(=O)N1C(=O)[C@@]2(c3cc(C#CCCO)ccc31)[C@H](C(N)=O)[C@H]1C(=O)O[C@H](c3ccccc3)[C@H](c3ccccc3)N1[C@@H]2c1ccc(OCCO)cc1 | 1.56 (inactive) | 0.769 | -0.624 | -1.24 (inactive) | 0.0923 (inactive) | -0.0574 (inactive)
